PubChem BioAssay AID1053175 (ICCB-Longwood Screening Facility, Harvard Medical School, 2014)
Where “and” joins values, the source holds several entries; their conditions need not be identical. Equal entries are not always repeated. Hit rate of the full screen: of about 330,000 compounds, about 700 (0.21%) were called active.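 The calls were made as follows: active = OD600 absorbance below the run mean of sample wells minus 3.6 SD, in any replicate (cut at about 0.56 in these data); inactive = the rest.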 The full list was thinned out, with actives kept by preference.

Assay: E. coli growth inhibition, primary screen, OD600 (AID 1053175)
Settings: Escherichia coli growth, OD600, 23 h; stronger effect = lower value

OD600 absorbance, active:
Clc1c(OCCCn2ccnc2)ccc2ccccc12 0.49
OCCNc1nc(Nc2ccc(Cl)c(Cl)c2)nc2ccccc12 0.392
CCNS(=O)(=O)c1ccc(NC(=O)Nc2cccc(C(F)(F)F)c2)cc1 0.51
CCn1cc(C(=O)NCCO)c(=O)c2cc(F)c(N3CCN(C)CC3)cc21 0.0485
CCc1ccc(-c2nn(-c3ccccc3)cc2CSC(=N)N)cc1 0.201
CCN1/C(=C/c2ccc3ccc(C)cc3[n+]2CC)Sc2ccccc21 0.506
CC(=NNC(=O)c1ccc(F)cc1)c1ccccn1 0.506
C/[N+]([O-])=C\c1ccc([N+](=O)[O-])o1 0.0665
OC(CNCC1CCCO1)Cn1c2ccc(Br)cc2c2cc(Br)ccc21 (configuration not stated) 0.547
O=C(NCC(F)(F)F)Nc1nnc(C(F)(F)F)s1 0.494
O=C(/C=C/c1ccc([N+](=O)[O-])o1)NNC(=O)c1ccc(F)cc1 0.428
CC(NCC(=O)Nc1cc(Cl)cc(Cl)c1)c1ccccc1 (configuration not stated) 0.522
Cc1nnc(SCC2=C(C(=O)O)N3C(=O)C(NC(=O)Cn4nc(C)c(Cl)c4C)C3SC2)s1 (configuration not stated) 0.488

OD600 absorbance, inactive:
CC(=NNC(=O)c1c[nH]c2ccccc12)c1ccccn1 0.586
CCn1c(/C=C/c2ccc([N+](=O)[O-])o2)nc2ccccc2c1=O 0.629
C[C@@]12C(=O)Nc3cc(Cl)ccc3C(=O)N1C1c3cc(Cl)ccc3OCC1C2c1ccccc1 (some centres not stated) 0.696
CCOC(=O)C1C2COc3cc(OC)ccc3C2N2C(=O)CN(Cc3ccc(C)cc3)C(=O)[C@@]12C (some centres not stated) 0.699
CCCC(O)c1cc2cc(OC)c(OC)cc2c(=O)o1 (configuration not stated) 0.667
CCc1ccc(-c2nn(-c3ccccc3C)cc2C(=O)N2CCN(C3CCS(=O)(=O)C3)CC2)cc1 (configuration not stated) 0.66
COc1ccc(C(=O)NN=C(c2ccccc2)c2ccccn2)cc1 0.68
CC(C)(C)OC(=O)C1=C(CO)CS[C@@H]2[C@H](NC(=O)Cc3ccccc3)C(=O)N12 0.72
COc1cc(C(C)=NNC(=O)c2cccc(S(=O)(=O)N3CCCC3)c2)cc(OC)c1OC 0.705
CC(C)(C)C(COc1ccccc1[N+](=O)[O-])=NO 0.627
COc1cc(C=NNC(=O)NC23CC4CC(CC(C4)C2)C3)ccc1OCC(N)=O 0.652
C[C@]12C(=O)N(c3cccc(F)c3)C(=O)N1C1c3ccccc3OCC1C2c1ccccc1 (some centres not stated) 0.707 and 0.703
CS(=O)(=O)N(CC(=O)Nc1ccc(Cl)c(Cl)c1)C1CCCCC1 0.703
O=C(CN1CCN(c2ccc(F)cc2)CC1)Nc1ccccc1 0.673
CN1C(=O)C2C(C=Cc3ccccc3)N3C(=O)CN(Cc4ccc(-c5ccccc5)cc4)C(=O)[C@@]3(Cc3ccccc3)C2C1=O (some centres not stated) 0.678
C=CCN1c2ccccc2[C@]23CC(C(=O)OC)N(C(=O)c4cc(C)oc4C)C2=NC(C(=O)OC)=C(C(=O)OC)C13 (some centres not stated) 0.651
CCOC1OC(C(=O)NCc2nc3ccccc3[nH]2)=CC(c2cn(C(C)=O)c3ccccc23)C1CCCO (configuration not stated) 0.677 and 0.601
Cc1cc(C)cc(C(=O)NC2C(=O)N3C(C(=O)O)=C(CSc4nnc(C)s4)CSC23)c1 (configuration not stated) 0.684
O=C(NNC(=O)C1CCCC1)c1ccc(F)cc1 0.706
COC(=O)[C@]1(Cc2ccccc2)NC(c2ccc(-c3cc(C(C)=O)cs3)cc2)C2C(=O)N(C)C(=O)C21 (some centres not stated) 0.738
Cc1cccc(C(=O)OCC(=O)NC(C)C2CC3CCC2C3)c1O (configuration not stated) 0.676
CC1(C)CC2CC(C)(CN2C=Nc2sc3c(c2C#N)CC(C)(C)NC3(C)C)C1 (configuration not stated) 0.649
Cc1cc(C)c(C)c(OCC(=O)ON=C(N)c2ccccn2)c1 0.733
CCN=c1scc(C)n1N=Cc1ccsc1 0.697
CC1CC2OC(=O)[C@]3(C)C2C(OC3(C)O)[C@]2(C)C(=O)C=CC12 (some centres not stated) 0.679
Cc1[nH]c2ccccc2c1C=NNC(=S)NC(C)C 0.649
O=Cc1c(Nc2ccccc2Cl)nc2ccccn2c1=O 0.678
CCNC1CC(C)S(=O)(=O)c2sc(S(N)(=O)=O)cc21 (configuration not stated) 0.681
CC(C)(C)C(=O)C=c1[nH]c(=O)c(=Cc2ccccc2F)s1 0.718
Cc1nc2ccccn2c1C(=O)NN=Cc1ccc2c(c1)OCO2 0.657
CCc1c(Nc2ccccc2C)nc(N)[nH]c1=O 0.675
Cc1ccccc1C(=O)ON=C1CCS(=O)(=O)c2sccc21 0.706
Cc1nn(-c2ccccc2)c(C)c1C=Nn1c(-c2ccccc2Br)n[nH]c1=S 0.624
CC(NC(=O)COc1ccc(C=NNC(=O)C(=O)Nc2ccccc2Br)cc1)c1ccccc1 (configuration not stated) 0.788
CC(=NNC(=O)C1CC1)c1ccc(NC(=O)c2ccc(Br)o2)cc1 0.697
COc1ccc(C(=O)NN=Cc2ccc(OC)c(CN3CCCc4ccccc43)c2)cc1 0.733
COC(=O)Oc1ccc(C=NNC(=O)CN(c2ccccc2Br)S(C)(=O)=O)cc1OC 0.67
CCc1noc(C)c1C(=O)NNC(=O)c1ccc(F)cc1 0.692
COc1cc(C=NNC(=O)c2ccncc2)ccc1OC(=O)c1cccc(Br)c1 0.605
CCc1ccc(NC(=O)CC(C)=NNC(=O)OCc2ccc(OC)cc2)cc1 0.657
COc1cc(C=NNC(=O)c2ccc3nc[nH]c3c2)ccc1O 0.686
CC(=NNC(=O)CCc1ccc(S(=O)(=O)N2CCOCC2)cc1)c1ccc(OC(F)F)cc1 0.715
Cc1csc(NC(=S)Nc2cccc(Cl)c2)n1 0.618
CCCN1CCn2c3c(c4cc(Br)ccc42)CCCC31 (configuration not stated) 0.655
CCOC(=O)c1ccc(-c2ccc(C=NNC(=O)CN(c3ccccc3Cl)S(C)(=O)=O)o2)cc1 0.728
CCCC(CNC(CNC)C(C)O)NCCc1ccc(OC)cc1 (configuration not stated) 0.679
S=c1[nH]nc(-c2ccncc2)n1N=Cc1cccc2ccccc12 0.739
COc1ccc(C=NNC(=O)c2ccccc2[N+](=O)[O-])cc1CN1CCc2cc(OC)c(OC)cc2C1C (configuration not stated) 0.712
CCc1ccc(C=NNC(=O)Cc2ccc(OC)c(OC)c2)s1 0.627
CCOC(=O)C1C2COc3ccccc3C2N2C(=O)N(c3cccc(Cl)c3)C(=O)[C@@]12C (some centres not stated) 0.65 and 0.728
OCC1(CCOc2ccccc2)CCN(Cc2cn[nH]c2-c2ccccc2)CC1 0.675
O=[N+]([O-])c1ccc(C=NN2CCN(c3ccc(Cl)cc3)CC2)cc1 0.805
CCOc1ccc(Br)cc1C(=O)NN=Cc1c[nH]c2ccccc12 0.686
O=C(NN=Cc1c[nH]c2ccccc12)c1ccc(O)c(O)c1 0.695
CC(C)(C)NC(=O)CCN(N=Cc1ccccc1F)C1=NS(=O)(=O)c2ccccc21 0.627
CC1CN(C(=S)Nc2ccccc2F)CC(C)O1 (configuration not stated) 0.662
COc1cc(C=NNC(=O)c2ccc3c(c2)OCCO3)c(Br)c(Br)c1O 0.727
CC(C)(C)N1C(=O)C2C(c3ccc(Br)cc3)N3C(=O)N(c4ccccc4)C(=O)[C@@]3(Cc3ccccc3)C2C1=O (some centres not stated) 0.71
COc1ccc(C)cc1NC(=O)CCC(=O)Nc1nnc(C(F)(F)F)s1 0.73
CC(C)C[C@H](NC(=O)Nc1cccc(C(F)(F)F)c1)C(=O)O 0.689
CCN(CC)C(=O)c1[nH]cnc1C(=O)NC(Cc1ccccc1)C(=O)OC(C)(C)C (configuration not stated) 0.689
COc1cc(NS(=O)(=O)c2ccc(NC(=O)c3ccc([N+](=O)[O-])cc3)cc2)ncn1 0.659
O=C(CCNS(=O)(=O)c1ccc(Br)cc1)NCC1CCCO1 (configuration not stated) 0.66
CC(=NNC(=O)c1cccc(S(=O)(=O)N2CCCC2)c1)c1ccco1 0.651
OCCCNc1nc(-c2ccccc2)c2cc(Cl)ccc2n1 0.647
CC(C)(C)c1[nH]c2ccccc2c1C=NO 0.683
O=C(O)CC1c2cc(F)ccc2S(=O)(=O)N1Cc1ccccc1 (configuration not stated) 0.672
COc1ccc(C=C2N=C(SC)NC2=O)cc1 0.705
COc1ccccc1NC(=S)N1CCN(c2ccc(F)cc2)CC1 0.68
